# Shown is part of a subset that was picked to be rich in hits.
# Methyltransferases: Primary Screen for Target Class Profiling of Small Molecule Inhibitors of Methyltransferases | purified enzyme, MTase-Glo SAH luminescence; active compounds read low | calls only at 40 µM | 3.9% of 25,000 active; call rule not given here
#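 Each enzyme was assayed with SAM and its substrate. SAH formation detected by MTase-Glo luminescence; single-point 40 uM screen[…].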
# Starred values were filed as active, the others as inactive; i = inactive; + = active, no number; ! = not active in a repeat. On the % scale 0 is the no-effect control and ±100 the full control effect.
SMILES,Methyltransferases
O=C1Nc2ccc(I)cc2/C1=C/c1cc(Br)c(O)c(Br)c1,+
CCN(CCCOc1ccc2c(Nc3cc(CC(=O)Nc4cccc(F)c4)[nH]n3)ncnc2c1)CCOP(=O)(O)O,i
COc1cccc(NC(=O)N2Cc3c(sc4c3CCCC4)-n3cccc3C2C)c1 (centres undefined),i
Cc1ccc(N2C(=O)c3cc4ccccc4n3CC2(C)C(=O)NCCC(C)C)cc1C (centres undefined),i
CC(C)OCCCn1c(=O)c2ccccc2n2c(CCC(=O)NCc3ccccc3)nnc12,i
COc1cccc(-c2cn(-c3ccc(CCN4CCC(O)CC4)cc3)c3ncnc(N)c23)c1,+
COc1c(CCC(=O)O)cccc1O[C@@H]1O[C@H](CO)[C@@H](O)[C@H](O)[C@H]1O,+
COCCn1c(CN(C)Cc2sccc2C)cnc1S(=O)(=O)CC1CCCCC1,i
CC(C)NC(=O)NC1CC2(CCN(C(=O)Cc3ccc(O)cc3)CC2)c2ccccc21 (centres undefined),i
CC(C(=O)NCc1cccc(F)c1)n1ccc2cc(S(=O)(=O)N3CCCC3)ccc21 (centres undefined),i
C/C=C/c1ccc2oc(-c3ccc(O)c(OC)c3)c(C)c2c1,i
CN(C)[C@@H]1C[C@@H](CO)N(C(=O)c2csc3nc(-c4ccccc4Cl)cn23)C1,i
Cc1noc2c(NCCCn3ccnc3)cc(-c3ccccn3)nc12,i
CN(C)C/C=C/C(=O)Nc1cc2c(Nc3ccc(F)c(Cl)c3)ncnc2cc1OC1CCOC1 (centres undefined),+
C[C@]12CC[C@@H]3c4ccc(OC(=O)c5ccccc5)cc4CC[C@H]3[C@@H]1CC[C@@H]2O,i
N#Cc1ccc(CN2CCC3(CC(c4cccc(C(F)(F)F)c4)=NO3)C2)cc1 (centres undefined),i
CNCCC(c1cccs1)c1ccc(O)c2ccccc12 (centres undefined),+
CCCn1c(=O)c2ccc(C(=O)NCC(C)C)cc2n2c(=O)n(CC(=O)NC3CCCCC3)nc12,i
COc1cc2ncnc(Nc3ccc(O)cc3)c2cc1OC,i
CC(C)OCCCN1C(=O)c2cnn(-c3ccccc3)c2-n2cccc2C1C(=O)NC1CCCCCC1 (centres undefined),i
CC(C)CCn1c(=O)c2ccccc2n2c(CCC(=O)NCc3ccc4c(c3)OCO4)nnc12,i
CCn1cc(-c2ccnc3[nH]c(-c4cccc(CN(C)C)c4)cc23)c(-c2ccc(NC(=O)N(C)C)cc2)n1,+
CC1(C(=O)Nc2ccccc2F)COCc2cnc(Nc3ccccc3)nc21 (centres undefined),i
C=C1C(=O)OC2CC(C)C(CCC(C)O)=CCC12 (centres undefined),+
O=C1C(Cc2ccc(O)cc2)N2C(=O)CCN(C(=O)NCc3ccccc3)C2CN1Cc1cccc2ccccc12 (centres undefined),i
SMILES,Methyltransferases
CC1(C(=O)NC2CCCCCC2)Cc2ccccc2C(=O)N1C1CCCCCC1 (centres undefined),i
CC(C)c1nc(-c2ccc(C(=O)N[C@@H]3COCC[C@@H]3OCC3CC3)cc2)no1,i
CC1=CC(=O)CC(C)(C)C1/C=C/C(C)OC1OC(COC2OCC(O)C(O)C2O)C(O)C(O)C1O (centres undefined),i
COc1ccc2cc3n(c2c1)CC(C)(C(=O)NCC1CCCO1)N(Cc1cccc(Cl)c1)C3=O (centres undefined),i
CN1CCC(c2c[nH]c3ccc(NC(=O)c4ccc(F)cc4)cc23)CC1,+
CNC(=O)N1CCn2cccc2C1C (centres undefined),i
COC(=O)c1cc2n(n1)CC(C)(C(=O)NC1CCCCCC1)N(Cc1ccccc1)C2=O (centres undefined),i
CCc1ccc(-c2cc3n(n2)CC(C)(C(=O)NC2CCCCC2)N(C2CCCC2)C3=O)cc1 (centres undefined),i
N#CC(=C(\N)Sc1ccccc1N)/C(C#N)=C(/N)Sc1ccccc1N,+
CCOC(=O)c1cc2n(n1)CC(C)(C(=O)NC1CCCCC1)N(Cc1ccccc1F)C2=O (centres undefined),i
COC(=O)c1ncn2c1C(=O)N(c1cc(C)ccc1C)C(C)(C(=O)NC1CCCC1)C2 (centres undefined),i
C=C[C@](C)(CC/C=C(\C)C(=O)O)O[C@@H]1OC[C@H](O)[C@H](O)[C@H]1O,+
CCc1cc2c(cc3n2CC(C)(C(=O)NC2CCCCC2)N(CC(C)c2ccccc2)C3=O)s1 (centres undefined),i
O=C(NC1CCN(C(=O)c2ccc(-c3cncnc3)cc2)CC1)c1ccccc1F,i
CC(C)n1c(=O)c2ccc(C(=O)NC3CCCC3)cc2n2c(=O)n(CC(=O)NCc3ccccc3)nc12,i
CC1(C(=O)NC2CCCCCC2)Cn2c(nc3ccccc32)C(=O)N1CCCc1ccccc1 (centres undefined),i
CCCC1c2ccc(C)n2CCN1C(=O)Nc1cc(C)ccc1C (centres undefined),i
CC(=O)OC/C(=C/C(=O)O)CC[C@@H]1C(C=O)=CC[C@@H]2C(C)(C)CCC[C@@]12C,+
CC1=C2C(=O)O[C@@H](c3ccoc3)[C@]2(C)CCC1,i
C=CC(=O)Nc1cccc(Oc2nc(Nc3ccc(N4CCN(C)CC4)cc3OC)ncc2Cl)c1,i
CC(=O)O[C@H]1[C@H](O)C[C@@]2(C)C(CC[C@]3(C)C2CC=C2C4CC(C)(C)CC[C@]4(C(=O)O)CC[C@]23C)C1(C)C (some centres undefined),i
CCN(CC)CCCC(C)Nc1c2ccc(Cl)cc2nc2ccc(OC)cc12 (centres undefined),+!
CC(C)OCCCNC(=O)CCc1nnc2ccc(NCc3ccccc3Cl)nn12,i
O=S(=O)(Nc1ccc(F)cc1)c1ccc2[nH]c3c(c2c1)CCCC3,i
COc1cc2nc(N3CCN(C(=O)c4ccco4)C4CCCCC43)nc(N)c2cc1OC (centres undefined),+
SMILES,Methyltransferases
COc1ncccc1-c1cc(-c2c(C)noc2C)c2cncn2c1,i
C=CCn1c(=O)c2ccc(C(=O)NCC(C)C)cc2n2c(=O)n(CC(=O)NC(C)C)nc12,i
CN(Cc1cccs1)Cc1cccn1C,i
CC(C)=CCC(O)/C(C)=C/CO[C@@H]1O[C@H](CO)[C@@H](O)[C@H](O)[C@H]1O (some centres undefined),+
COc1cccc(N2CCN(C(=O)c3ccc4c(=O)nc5c(-c6ccccc6)n[nH]n5c4c3)CC2)c1,i
CC1=CC(=O)C(=C(C)C)CC2C1CCC2(C)O (centres undefined),i
COc1ccc(Sc2ccc(NC(=O)c3ccccc3Cl)cc2C#N)cc1,i

# Bioassay records deposited in PubChem BioAssay by National Center for Advancing Translational Sciences (NCATS).
